A selection: hits, their analogues and other compounds. The true share with any hit is near 4.2%.
Mtb bLac sens = beta-lactam sensitization of Mtb H37Rv; M. tuberculosis H37Rv growth with meropenem, percent inhibition; inhibition, % at 25 µM; hit rate 0.27% among 330,000; AID 434955; call rule not given here;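 further: growth measured after seven days incubation then overnight dye step; 0% = bacteria only wells and 100% = bacteria with antibiotic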
Mtb FBA inh = Mtb fructose-bisphosphate aldolase inhibition; P9WQA3; hit rate 2.3% among 360,000; AID 588726; inhibition, % at 1 µM; purified M. tuberculosis FBA, fluorescence read-out; in the data active means inhibition above about 27%;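 further: 0% = vehicle and 100% = reference inhibitor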
GDH-TPI counter = counter-screen for M. tuberculosis FBA inhibitors: GDH-TPI coupled enzymes | GDH-TPI coupled enzyme counterscreen, NADH absorbance | inhibition, % at 4.8 µM | hit rate 1.2% among 360,000;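 further: 0% = DMSO wells and 100% = wells lacking the enzyme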
RecA splice inh = inhibitors of M. tuberculosis RecA intein splicing | hit rate 0.75% among 290,000 | P9WHJ3 | inhibition, % (concentration not given with the values) | AID 2221 | cell-free RecA intein splicing, fluorescence; in the data active means inhibition above about 30%;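 further: 0% = vehicle wells and 100% = reference inhibitor control wells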
Target sequence (P9WHJ3 whole entry, looked up, canonical isoform): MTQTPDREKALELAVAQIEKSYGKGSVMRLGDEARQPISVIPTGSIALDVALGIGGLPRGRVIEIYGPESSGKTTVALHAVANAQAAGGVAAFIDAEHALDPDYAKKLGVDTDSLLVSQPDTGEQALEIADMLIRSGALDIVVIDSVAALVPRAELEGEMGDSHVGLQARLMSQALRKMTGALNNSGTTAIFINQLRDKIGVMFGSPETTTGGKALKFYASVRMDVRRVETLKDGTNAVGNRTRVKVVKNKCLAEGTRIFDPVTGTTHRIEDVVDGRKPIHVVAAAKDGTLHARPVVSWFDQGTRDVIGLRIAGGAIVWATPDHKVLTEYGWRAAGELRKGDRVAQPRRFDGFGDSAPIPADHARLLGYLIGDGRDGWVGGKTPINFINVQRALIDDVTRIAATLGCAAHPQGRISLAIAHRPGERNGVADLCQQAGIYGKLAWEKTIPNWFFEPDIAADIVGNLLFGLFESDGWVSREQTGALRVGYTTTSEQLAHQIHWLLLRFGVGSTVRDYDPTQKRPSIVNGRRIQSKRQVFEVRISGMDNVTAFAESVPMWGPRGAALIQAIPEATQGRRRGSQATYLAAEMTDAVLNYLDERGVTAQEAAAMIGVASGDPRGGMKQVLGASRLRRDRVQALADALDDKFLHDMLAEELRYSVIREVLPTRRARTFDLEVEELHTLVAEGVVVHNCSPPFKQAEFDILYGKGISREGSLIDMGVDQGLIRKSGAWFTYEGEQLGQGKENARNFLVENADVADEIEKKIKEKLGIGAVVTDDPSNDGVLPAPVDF
CCHFV vOTU inh = blocks the CCHF virus ovarian tumor domain protease. hit rate 0.55% among 370,000. inhibition, % at 11.5 µM. CCHFV vOTU protease, Pep-AMC fluorescence; further: 0% = vehicle wells with enzyme and 100% = no enzyme wells
* = called active by the depositor. Unless noted, no stated cut-off is given here; in the data, active means inhibition above about 30%; inactive means the rest.

CCOc1ccc(N2CSC3=C(C#N)C(c4ccco4)CC(=O)N3C2)cc1 (configuration not stated) was read as Mtb bLac sens 99, Mtb FBA inh 1, GDH-TPI counter -2, RecA splice inh 4 and CCHFV vOTU inh 23.
`Cc1[nH][nH]c(=O)c1C(c1ccc(-c2cccc(Cl)c2)o1)c1c(C)[nH][nH]c1=O` gave Mtb bLac sens 31, Mtb FBA inh -2, GDH-TPI counter 1 and RecA splice inh 97*.
CCOC(=O)C(C#N)=CN1CCNc2ccccc21 was read as Mtb FBA inh 2, GDH-TPI counter 31* and CCHFV vOTU inh 1.
For CC(C)c1[nH]nc2c1C(c1ccc(F)cc1)NC2=O (configuration not stated) the results were CCHFV vOTU inh 18.
CC(C)(C)OC(=O)NCc1ccccc1/C=C/S(=O)(=O)NC1CCCC1 was read as CCHFV vOTU inh -4.
Screening O=C(Nc1ccc(Cl)cc1)Nc1ccccc1C(=O)N1CCCC1 returned CCHFV vOTU inh -5.
CCOC(=O)Cc1cc(-c2ccccc2)nc2ccc3ccccc3c12 was read as Mtb bLac sens 86, Mtb FBA inh 5, GDH-TPI counter 3, RecA splice inh 1 and CCHFV vOTU inh 0.
`O=c1[nH]c(/C=C\c2cccc(O)c2)nc(O)c1[N+](=O)[O-]` gave Mtb bLac sens 3, Mtb FBA inh -7, GDH-TPI counter 35*, RecA splice inh 1 and CCHFV vOTU inh 18.
`COCC(=O)N(Cc1ccccc1)c1ccccc1C(=O)Nc1cc(OC)ccc1OC` gave CCHFV vOTU inh 4.
`Cn1c2ccccc2c2cc(C(=O)NNC(=O)CCl)sc21` gave Mtb bLac sens 99, Mtb FBA inh 11, GDH-TPI counter 5, RecA splice inh 33* and CCHFV vOTU inh 7.
Cc1ccc(CN2CCCCC(NC(=O)c3ccc(-c4ccccc4)cc3)C2=O)cc1 (configuration not stated) was read as CCHFV vOTU inh 2.
Screening CCOC(=O)CNC(=O)N(C)[C@H]1C[C@H]2c3[nH]c4c(-c5cccc(C)c5)cccc4c3CCN2C(=O)[C@H]1[C@H](C)O returned CCHFV vOTU inh -25.
`Cc1noc(C)c1S(=O)(=O)N1CCCC(C(=O)NCCC2=CCCCC2)C1` (configuration not stated) gave Mtb bLac sens 0, Mtb FBA inh 6, GDH-TPI counter 3, RecA splice inh -1 and CCHFV vOTU inh 8.
For CCOCC(=O)Nc1ccc(-c2cn3cccnc3n2)cc1 the results were Mtb bLac sens -6, Mtb FBA inh active, GDH-TPI counter 27, RecA splice inh -2 and CCHFV vOTU inh -319.
CC(=O)Oc1ccc(C2=NN(c3ccccc3)C(c3ccccc3)C2)cc1 (configuration not stated) was read as Mtb bLac sens 15, Mtb FBA inh 129*, GDH-TPI counter -3, RecA splice inh -7 and CCHFV vOTU inh -20.
`COC1=C/C(=C/c2c(N)n3c(nc2=O)sc2cc(S(C)(=O)=O)ccc23)C=CC1=O` gave Mtb bLac sens -7, Mtb FBA inh -5, GDH-TPI counter 52*, RecA splice inh 2 and CCHFV vOTU inh 16.
`CCCNC(=O)c1c(C)cc(=O)oc1C` gave Mtb bLac sens 0, Mtb FBA inh 1, GDH-TPI counter 47*, RecA splice inh 2 and CCHFV vOTU inh 1.
For CNc1cccc(-c2ccccc2CO)n1 the results were Mtb FBA inh 13, GDH-TPI counter -2 and CCHFV vOTU inh 6.
For O=c1c2ccccc2[nH]c2ccccc12 the results were Mtb bLac sens 8, Mtb FBA inh 139*, GDH-TPI counter 4 and CCHFV vOTU inh -157.
Screening CC(=O)N1CCc2c(sc(NC(=O)c3ccc([N+](=O)[O-])o3)c2C(N)=O)C1 returned Mtb FBA inh -13, GDH-TPI counter 23 and CCHFV vOTU inh 47*.
For O=c1[nH]c(=O)c2nc(-c3ccc(Cl)cc3)cnc2[nH]1 the results were Mtb bLac sens -4, Mtb FBA inh active, GDH-TPI counter 9, RecA splice inh inactive and CCHFV vOTU inh -230.
`C/C(=N\Nc1nc(C)cc(C)n1)c1ccc(C)o1` gave Mtb bLac sens 5, Mtb FBA inh 0, GDH-TPI counter 32*, RecA splice inh -9 and CCHFV vOTU inh -1.
